We go through 31 compounds from PubChem BioAssay (NCATS).

Test [1] in a line: NS1 protein of Zika virus - qHTS assay to identify small molecule inhibitors in human HEK 293 cells (AID 1347053). Note: nearly all actives have a fitted effect of over 55% in size. The note with it: HEK293 ZIKV MR766 infection, NS1 TR-FRET, 24 h; series mostly up to 46.1 µM. In outline: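 Compound-treated (1 h pre-infection) HEK 293 cells infected with ZIKV MR766, MOI = 0.5; after 24 h at 37 C, NS1 read by TR-FRET; data normalized to uninfected and infected controls.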

Test [2] is described as follows: qHTS of pediatric cancer cell lines to identify multiple opportunities for drug repurposing: Primary screen for SJ-GBM2 cells (AID 1347091). Note: potency is the fitted concentration of half-maximal effect. The note with it: SJ-GBM2 viability, CellTiter-Glo luminescence, 48 h; series mostly up to 46 µM. In outline:
(§1)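 Eight- or eleven-point concentration series, 48 h treatment at 37 degrees C in growth media; readout CellTiter-Glo luminescence. Potency and efficacy were taken from the concentration-response curves.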

A short description of test [3]: qHTS of pediatric cancer cell lines to identify multiple opportunities for drug repurposing: Primary screen for DAOY cells (AID 1347090). Note: nearly all actives have a fitted effect of over 55% in size. Note: potency is the fitted concentration of half-maximal effect. The note with it: DAOY medulloblastoma viability, CellTiter-Glo luminescence, 48 h; series mostly up to 46 µM. In outline: as §1
Test [4] can be described thus: qHTS of pediatric cancer cell lines to identify multiple opportunities for drug repurposing: Primary screen for A673 cells (AID 1347092). Note: nearly all actives have a fitted effect of over 45% in size. Note: potency is the fitted concentration of half-maximal effect. The note with it: A673 Ewing sarcoma viability, CellTiter-Glo ATP luminescence, 48 h; series mostly up to 46 µM. In outline:
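A673 cells (500-1,000 cells/well) were treated 48 hours at 37 degrees C with compounds at 11-point (0.78 nM to 46 µM) or 8-point (0.59 nM to 46 µM) dilutions. Viability read by CellTiter-Glo luminescence; concentration-response curves fitted.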

Test [5] can be described thus: qHTS of pediatric cancer cell lines to identify multiple opportunities for drug repurposing: Primary screen for TC32 cells (AID 1347089). Note: nearly all actives have a fitted effect of over 60% in size. Note: potency is the fitted concentration of half-maximal effect. The note with it: TC32 Ewing sarcoma viability, CellTiter-Glo luminescence, 48 h; series mostly up to 45.8 µM. In outline:
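TC32 cells, 500-1,000/well in growth medium, compound-treated 48 h at 37 °C; viability from CellTiter-Glo luminescence. Primary screen: MIPE 11-point (0.78 nM–46 µM final), NPC 8-point (0.59 nM–46 µM final); confirmatory at 11-point dilutions.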

Test [6] concerns the target T1, Tyrosine-protein phosphatase non-receptor type substrate 1 (Homo sapiens) + Leukocyte surface antigen CD47 (Homo sapiens) (UniProt P78324+Q08722). Briefly: CD47-SIRPalpha protein protein interaction - LANCE assay qHTS validation (AID 1347057; active = well fitted curve in the direction sought with a large enough effect in the signal ratio, with a control signal flat, not every such curve was filed as active; the % refers to the signal ratio). The note with it: Recombinant CD47-His / biotin-SIRPalpha, TR-FRET ratio; series mostly up to 38.3 µM. In outline: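 Inhibition of soluble CD47/SIRPalpha ectodomain association by titrated compounds, measured as 665/615 nm time-resolved FRET ratio after sequential 30 min room-temperature incubations.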

The target of test [7] is T1, Tyrosine-protein phosphatase non-receptor type substrate 1 (Homo sapiens) + Leukocyte surface antigen CD47 (Homo sapiens). Briefly: CD47-SIRPalpha protein protein interaction - Alpha assay qHTS validation (AID 1347059).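 Note: bead proximity luminescence from CD47 binding SIRPalpha after compound preincubation with SIRPalpha.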 The note with it: AlphaScreen CD47-His/biotin-SIRPalpha binding, LOPAC; series mostly up to 38.3 µM. In outline:
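In PBS (pH 7.4) with 0.05% IGEPAL CA-630, compound is preincubated with biotin-Avi-SIRPalpha ectodomain before His-CD47 ectodomain and affinity beads are added. Light-protected room-temperature incubations; AlphaScreen readout.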

For test [8], the target named is Parathyroid hormone/parathyroid hormone-related peptide receptor (Homo sapiens) (UniProt Q03431). Briefly: qHTS for PTHR1 Agonists: Optimization Screen against the NCGC LOPAC library (AID 1347079). The note with it: HEK293 GP2 PTHR1 GloSensor cAMP luminescence, 1 h; series mostly up to 57.1 µM. In outline: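 Signal increase flags agonism. GP2 cells, derived from HEK-293, express human PTHR1 and a GloSensor cAMP construct.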

Results filed as inconclusive are left out. Active and inactive are the calls of the source. Unless noted, calls come from the whole dose curve; as a rule, active = well fitted curve in the direction sought with a large enough effect; inconclusive = small, poorly fitted or top-dose-only effect, or another doubt; inactive = no such curve, though single readings can be large; an effect the other way counts as inactive or inconclusive.

T1 sequence (P78324 whole entry, looked up, the tested form may be a part): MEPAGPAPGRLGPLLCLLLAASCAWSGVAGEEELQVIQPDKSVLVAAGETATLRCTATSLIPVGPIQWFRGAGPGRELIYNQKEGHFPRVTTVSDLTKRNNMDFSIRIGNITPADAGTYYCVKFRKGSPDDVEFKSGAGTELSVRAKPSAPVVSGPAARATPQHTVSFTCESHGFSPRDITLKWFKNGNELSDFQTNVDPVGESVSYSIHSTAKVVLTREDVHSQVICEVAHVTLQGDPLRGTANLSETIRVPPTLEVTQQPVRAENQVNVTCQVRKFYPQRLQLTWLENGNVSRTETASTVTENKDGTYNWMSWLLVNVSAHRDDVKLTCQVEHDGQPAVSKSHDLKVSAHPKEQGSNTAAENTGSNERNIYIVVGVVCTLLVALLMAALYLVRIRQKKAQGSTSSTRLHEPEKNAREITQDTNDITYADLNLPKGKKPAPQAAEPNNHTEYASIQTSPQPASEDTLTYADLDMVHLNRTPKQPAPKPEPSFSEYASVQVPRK
T1 sequence (Q08722 whole entry, looked up, the tested form may be a part): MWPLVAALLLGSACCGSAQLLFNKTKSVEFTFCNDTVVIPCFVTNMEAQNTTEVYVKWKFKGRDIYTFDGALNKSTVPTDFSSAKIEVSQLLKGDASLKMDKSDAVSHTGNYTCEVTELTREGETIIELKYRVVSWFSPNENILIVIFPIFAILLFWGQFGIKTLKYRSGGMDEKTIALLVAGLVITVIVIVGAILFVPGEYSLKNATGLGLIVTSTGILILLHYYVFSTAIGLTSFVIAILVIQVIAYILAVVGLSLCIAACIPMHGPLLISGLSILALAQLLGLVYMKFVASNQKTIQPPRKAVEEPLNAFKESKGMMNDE
Chain of Parathyroid hormone/parathyroid hormone-related peptide receptor (Homo sapiens) (Q03431 whole entry, looked up): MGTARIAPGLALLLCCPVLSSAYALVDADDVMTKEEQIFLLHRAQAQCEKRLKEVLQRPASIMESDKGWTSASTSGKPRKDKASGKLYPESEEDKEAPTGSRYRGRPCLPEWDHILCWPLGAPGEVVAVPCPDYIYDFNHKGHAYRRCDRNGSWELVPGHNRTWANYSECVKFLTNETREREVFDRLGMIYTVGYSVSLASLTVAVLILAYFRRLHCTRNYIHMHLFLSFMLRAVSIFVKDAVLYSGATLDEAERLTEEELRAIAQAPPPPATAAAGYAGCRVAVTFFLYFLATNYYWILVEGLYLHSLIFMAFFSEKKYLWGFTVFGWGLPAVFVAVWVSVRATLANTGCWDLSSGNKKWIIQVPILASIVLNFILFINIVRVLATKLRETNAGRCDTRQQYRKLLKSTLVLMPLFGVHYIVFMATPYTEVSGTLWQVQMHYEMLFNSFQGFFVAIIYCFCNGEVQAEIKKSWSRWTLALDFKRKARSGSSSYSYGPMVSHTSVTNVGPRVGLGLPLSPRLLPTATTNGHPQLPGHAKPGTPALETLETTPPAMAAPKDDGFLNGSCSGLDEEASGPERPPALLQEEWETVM

`Cc1ccc(C(=O)Oc2ccc(C(O)CNC(C)(C)C)cc2OC(=O)c2ccc(C)cc2)cc1` (stereo not given): the Potency result in test [1] and in test [2] was “inactive” each time.
For the compound `CCC(=O)O[C@]1(C(=O)COC)[C@@H](C)C[C@H]2[C@@H]3CCC4=CC(=O)C=C[C@]4(C)C3(F)[C@@H](O)C[C@@]21C` (stereo not given in full), the Potency entry in test [1], in test [3], in test [2] and in test [4] was “inactive” in each case.
In the case of `CSc1ccc(/C=C2/C(C)=C(CC(=O)O)c3cc(F)ccc32)cc1`, the Potency entry in test [5], in test [3], in test [2] and in test [4] was “inactive” in each case.
Regarding `CN1CCN(N)CC1`, the Potency entry in test [1], in test [2] and in test [4] was “inactive” in each case.
Turning to `CC(=O)Oc1ccc(C2(c3ccc(OC(C)=O)cc3)Oc3ccccc3NC2=O)cc1`, the Potency entry in test [1] was “inactive”. Further, the Potency in test [3] and in test [4] was 13.3 µM (active) throughout.
On to `CC(C)N(CCC(=O)c1ccc2ccccc2c1)Cc1ccccc1`, for which the outcome in test [6] and in test [8] was inactive. The Potency entry in test [7] is “inactive”.
Consider `Cc1ccc2ccc(Cl)cc2n1`, for which the Potency result in test [1], in test [3], in test [2] and in test [4] was “inactive” throughout.
On to `CCc1cccc2c(CCO)c[nH]c12`, for which the Potency entry in test [1], in test [3], in test [2] and in test [4] was “inactive” in each case.
Regarding `O=C1OC2(c3ccccc31)c1cc(I)c(O)c(I)c1Oc1c2cc(I)c(O)c1I`, the Potency result in test [3] and in test [4] was “inactive” in each case.
In the case of `COc1c(N2C[C@@H]3CCCN[C@@H]3C2)c(F)cc2c(=O)c(C(=O)O)cn(C3CC3)c12`, the Potency result in test [5], in test [3], in test [2] and in test [4] was “inactive” in each case.
As for `O=C1NC2CCCCN2C12CCN(CCCN1c3ccccc3CCc3ccc(Cl)cc31)CC2` (stereo not given), the Potency result in test [5] was “inactive”. Also, the Potency in test [2] was 23.7 µM (active).
For `Clc1ccc2c(c1)Nc1ccccc1S2`, the Potency entry in test [5], in test [3], in test [2] and in test [4] was “inactive” throughout.
With `OC(CCCN1CCCCC1)(c1ccccc1)c1ccccc1`, the Potency result in test [5], in test [3], in test [2] and in test [4] was “inactive” throughout.
On to `CCCCCCCCCCCCCC[N+](C)(C)C`, for which the results for the Potency in test [3], in test [2] and in test [4] were 10.6 µM (active), 11.9 µM (active) and 2.11 µM (active), respectively.
`Nc1ccc2c(c1)CN1C(=O)c3ccccc3C1=N2`: the Potency entry in test [5] and in test [2] was “inactive” throughout.
Consider `O=C(c1ccco1)N1CCNCC1`, for which the Potency result in test [5], in test [3], in test [2] and in test [4] was “inactive” throughout.
`CC(=O)O[C@@H]1C(=O)O[C@@H]2[C@H]1OC(=O)[C@@H]2OC(C)=O`: the Potency result in test [5] and in test [2] was “inactive” each time. Moreover, the Potency in test [4] is 13.3 µM (active).
Take `COc1cc(/C=C/C(N)=O)cc(OC)c1OC`: the Potency result in test [5], in test [3], in test [2] and in test [4] was “inactive” throughout.
Turning to `CCN1C(=O)c2ccccc2C1Nc1ccc(OCCN2CCCCC2)cc1` (stereo not given), the Potency entry in test [5], in test [3], in test [2] and in test [4] was “inactive” in each case.
`CC(=O)OC[C@H]1O[C@@H](OC(C)=O)[C@H](OC(C)=O)[C@@H]1OC(C)=O`: the Potency entry in test [5], in test [2] and in test [4] was “inactive” throughout.
For `COc1ccc([C@@H]2Sc3ccccc3NC(=O)[C@@H]2O)cc1`, the Potency in test [2] is 7.5 µM (active).
Consider `CCN(CC)CCOc1ccc(/C(=C(\Cl)c2ccccc2)c2ccccc2)cc1`, for which the Potency in test [2] is 18.8 µM (active); in test [4], 21.1 µM (active).
As for `NS(=O)(=O)c1cc(C(=O)NN2C[C@H]3[C@H]4CCC(C4)[C@H]3C2)ccc1Cl`, the Potency result in test [3], in test [2] and in test [4] was “inactive” each time.
As to `CCCCCOc1ccc(C2SC(=O)NC2=O)cc1OCC` (stereo not given), the Potency entry in test [5], in test [3], in test [2] and in test [4] was “inactive” in each case.
In the case of `Cc1cc(OCCOCC[N+](C)(C)Cc2ccccc2)ccc1C(C)(C)CC(C)(C)C`, the Potency in test [5] was 26.4 µM (active); in test [2], 21.1 µM (active); in test [4], 10.6 µM (active).
Consider `CCC1=C[C@@H]2CN(C1)Cc1c([nH]c3ccccc13)[C@@](C(=O)OC)(c1cc3c(cc1OC)N(C)[C@H]1[C@@](O)(C(=O)OC)[C@H](OC(C)=O)[C@]4(CC)C=CCN5CC[C@]31[C@@H]54)C2`, for which the Potency in test [5] is 0.0264 µM (active); in test [2] it was 0.0084 µM (active); in test [4], 0.0106 µM (active).
Turning to `CO[C@@H]1[C@@H](OC)[C@H](C)[C@@](O)(CC(=O)O)O[C@H]1[C@H](C)[C@H]1O[C@@]2(CC[C@@](C)([C@H]3CC[C@@](C)([C@@H]4O[C@@H]([C@H]5O[C@](C)(O)[C@H](C)C[C@@H]5C)C[C@@H]4OC4C[C@H](OC)[C@@H](OC)[C@H](C)O4)O3)O2)C[C@H](O)[C@H]1C` (stereo not given in full), the Potency in test [5] is 1.87 µM (active); in test [3], 3.35 µM (active); in test [4], 4.22 µM (active).
For the compound `Nc1c2ccccc2nc2ccccc12`, in test [4], the Potency was 6.68 µM (active).
`CCN(CC)CC(=O)Oc1ccc(NC(C)=O)cc1`: the Potency result in test [3], in test [2] and in test [4] was “inactive” in each case.
`NS(=O)(=O)c1ccc(N2CCCCS2(=O)=O)cc1`: the Potency result in test [5], in test [2] and in test [4] was “inactive” each time.
With `CC1(C)O[C@@H]2C[C@H]3[C@@H]4CCC5=CC(=O)C=C[C@]5(C)[C@@]4(F)[C@@H](O)C[C@]3(C)[C@]2(C(=O)CO)O1`, the Potency result in test [5], in test [2] and in test [4] was “inactive” in each case.
